# PNC inhibitor = High Content Assay for Compounds that inhibit the Assembly of the Perinucleolar Compartment. PC3M PTB-GFP, PNC prevalence imaging, 16 h; stronger effect = lower value. activity change (PNC), negative = inhibition, % at 10 µM. actives 3.1% (n = 140,000);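 active = readout at or below -70, meaning at least 70% loss of cells showing the perinucleolar compartment, a nuclear body marking cancer cells; inconclusive = readout between -30 and a set limit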;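 also: plate controls were DMSO wells for no effect and camptothecin positive control wells for full effect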
#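 Compounds are pinned in duplicate onto adhered PC3M cells stably expressing GFP-tagged PTB and incubated 16 h at 37 C. Cells are then fixed, nuclei stained with Hoechst, and PNC-positive cells counted.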
# IMPase Li inh = qHTS Assay for Identifying the Cell-Membrane Permeable IMPase Inhibitors: Potentiation with Lithium; CHO-M1 cells, IP1 TR-FRET (IP-One), carbachol + lithium; AID 1457, 2008; actives 0.35% (n = 210,000); Potency, µM (highest dose often 59.4 µM), for the others: at the highest dose activity, negative = IMPase inhibition, most hits filed as inhibitors; active = well fitted inhibition curve with a large enough effect; inconclusive = small, poorly fitted or top-dose-only effect; inactive = no such curve, though single readings can be large or run the other way;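 also: IP1 builds up when IMPase is blocked and the TR-FRET signal falls; potency is read from the fitted curve at half-maximal effect; plate controls were basal vehicle for no effect and high inhibitor control for full effect; nearly all actives have a fitted effect of over 50% in size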
#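 Lithium-sensitised IP1 accumulation assay; M1-expressing CHO cells treated 30 min at 37C with compound. Competitive antibody detection by time-resolved FRET followed a 10 min room-temperature lysis step.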
# IMPase cell inh = qHTS Assay for Identifying the Cell-Membrane Permeable IMPase Inhibitors | 120,000 tested, under 10 active | inhibition (IP1 accumulation), % at 46.1 µM | CHO-M1 cells, IP1 accumulation, HTRF TR-FRET ratio | Inositol monophosphatase 1 (Rattus norvegicus), P97697; active = well fitted curve in the direction sought with a large enough effect in the signal ratio, not every such curve was filed as active; inconclusive = small, poorly fitted or top-dose-only effect, or a change in a side signal; inactive = no such curve, though single readings can be large or run the other way; the % refers to the signal ratio;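 also: cells stimulated with carbachol in lithium chloride buffer; plate controls were DMSO basal wells for no effect and reference inhibitor wells for full effect; higher means more IMPase inhibition seen as more IP1 and lower FRET ratio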
# Target sequence (P97697 whole entry, looked up): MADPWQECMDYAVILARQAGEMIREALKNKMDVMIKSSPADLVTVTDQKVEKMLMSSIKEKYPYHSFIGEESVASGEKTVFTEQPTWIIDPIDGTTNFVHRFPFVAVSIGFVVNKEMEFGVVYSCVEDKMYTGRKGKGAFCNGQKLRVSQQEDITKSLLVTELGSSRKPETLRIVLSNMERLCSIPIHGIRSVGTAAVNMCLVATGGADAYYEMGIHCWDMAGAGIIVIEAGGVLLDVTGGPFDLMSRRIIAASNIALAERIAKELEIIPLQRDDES
#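 Carbachol-driven Gq signalling in CHO-M1 cells (2000/well) generates IP1. Compounds that block IMPase raise IP1 and so reduce the FRET signal from Eu-anti-IP1 and d2-IP1 after a 10 min room-temperature lysis.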
# HPGD block = qHTS Assay for Inhibitors of HPGD (15-Hydroxyprostaglandin Dehydrogenase) | AID 894, 2007 | actives 4.3% (n = 150,000) | Potency, µM, inactives show top-dose activity change, negative = inhibition, actives largely listed as inhibitors | purified HPGD, NADH fluorescence kinetic, PGE2 substrate | 15-hydroxyprostaglandin dehydrogenase [NAD(+)] (Homo sapiens), P15428; also: potency is read from the fitted curve at half-maximal effect
# Target sequence (P15428 whole entry, looked up): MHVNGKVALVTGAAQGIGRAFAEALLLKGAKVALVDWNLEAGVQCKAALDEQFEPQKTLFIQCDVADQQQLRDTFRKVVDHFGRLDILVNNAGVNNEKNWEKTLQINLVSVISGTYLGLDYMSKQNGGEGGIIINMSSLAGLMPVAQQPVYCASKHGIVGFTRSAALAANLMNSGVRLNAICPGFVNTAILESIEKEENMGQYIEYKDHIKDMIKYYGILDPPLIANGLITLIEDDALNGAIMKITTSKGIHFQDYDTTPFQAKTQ
#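 20 nM HPGD preincubated 15 min at room temperature with compound in 50 mM Tris-HCl pH 8, 0.01% Tween 20. Started with 1 mM NAD+ and 30 uM prostaglandin E2; NADH fluorescence (360/450 nm) read 5 times over 30-s intervals, last minus first.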
# ALDH1A1 inh = qHTS Assay for Inhibitors of Aldehyde Dehydrogenase 1 (ALDH1A1) | Aldehyde dehydrogenase 1A1 (Homo sapiens), P00352 | Purified ALDH1A1, NADH fluorescence, propionaldehyde substrate | Potency, µM (top dose mostly 75.3 µM), for inactives: top-dose activity, negative = inhibition, actives largely listed as inhibitors | actives 7.3% (n = 220,000);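 also: potency is read from the fitted curve at half-maximal effect; plate controls were no enzyme wells and a reference inhibitor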
# * = called active by the depositor; ? = inconclusive; / = not tested or not shown; [ ] = remark or other dose. The list is not random: actives were taken first. Their share in the collection is about 11%. Unless noted, calls follow the shape of the dose curve; as a rule, active = well fitted inhibition curve with a large enough effect (not every such curve was filed as active); inconclusive = small, poorly fitted or top-dose-only effect, or another doubt; inactive = no such curve, though single readings can be large or run the other way. Unless noted, % is scaled to controls: 0 for no effect and ±100 for the full control effect.
SMILES,PNC inhibitor,IMPase Li inh,IMPase cell inh,HPGD block,ALDH1A1 inh
S=c1[nH]nc(-c2cc(-c3ccccc3)n[nH]2)n1/N=C/c1ccc(Br)s1,/,/,/,/,16%
CCOCC(=O)NCc1ccc2c(c1)OCO2,-2,-10%[38.3 µM],-2,13µM*,3%
COc1ccc(Oc2ncc3nc(-c4ccc(Cl)cc4)c(=O)n(CCC#N)c3n2)cc1,/,1%,/,?,?
COc1ccc(N(CC(=O)NCc2cccs2)S(=O)(=O)c2c(C)nn(C)c2C)cc1,39,3%[38.3 µM],3,-8%,?
Cc1cc(C)c2c(-n3cccc3)nn(C)c2n1,-109*,0%[38.3 µM],1,-16%,-4%
COC(=O)C(C)N(C(=O)c1ccc(C(=O)c2ccccc2)cc1)c1c(C)cccc1C (configuration not stated),-19,31%[38.3 µM],2,-8%,-12%
CC(=O)Nc1cc(-c2nc3ccccc3s2)ccc1C,/,/,-3,/,/
Cc1nnc(SCCn2c(Br)nc3c2c(=O)[nH]c(=O)n3C)s1,-27,-14%[38.3 µM],9,-14%,7.9µM*
O=S(=O)(O)c1cc(S(=O)(=O)O)c2c(N=Nc3cccc4ccccc34)c(O)ccc2c1,/,-6%,/,-8%,?
CC(C)NC(=O)CN1CCN(c2ncccn2)CC1,-26,-15%[38.3 µM],1,-15%,28µM*
O=C(c1cc([N+](=O)[O-])ccc1N1CCCCC1)N1CCCC1,?,0%,/,-4%,28µM*
CO[C@@H]1COC(=O)[C@H](C)NC(=O)[C@@H](C)COC(=O)CCC[C@H]1C,/,/,/,/,-1%[13.5 µM]
COc1ncc2nc(-c3ccc(F)cc3)c(=O)n(C)c2n1,/,-7%,/,/,?
O=C(NCCc1ccncc1)Nc1ccc(Cl)c(Cl)c1,/,-1%,/,/,10%
CC(Oc1ccc(-c2nccc(-c3ccccn3)n2)cc1)C(=O)NN (configuration not stated),6,16%[38.3 µM],7,-5%,18µM*
O=C(/C=C/c1ccccc1Cl)Nc1ccc(-c2nnc3n2CCCCC3)cc1,-6,-9%,/,4µM*,-4%
C/C(=N/NC(=O)Cc1cccs1)c1ccco1,?,7%,/,-3%,?
COC(=O)c1cccc(N2C(=O)c3ccccc3S2(=O)=O)c1,-8,10%[38.3 µM],-9,25µM*,-37%
Cc1nnc(NC(=O)C2C3C=CC(O3)C2C(=O)O)s1 (configuration not stated),1,7%[38.3 µM],-9,-13%,28µM*
O=S(=O)(c1ccc(Cl)cc1)c1nc(-c2cccs2)oc1N1CCCCC1,/,/,4,/,/
Cc1cc(C)nc(N(C#N)Cc2ccc([N+](=O)[O-])cc2)n1,/,7%,/,/,1%
C#CCN1C(=O)C(O)(CC(=O)/C=C/c2ccco2)c2ccccc21 (configuration not stated),/,3%,/,/,1.6µM*
CCCc1nnc(N2C(=O)c3cccc4cccc(c34)C2=O)s1,21,20%[38.3 µM],-7,?,?
Cc1ccc(-c2nn(-c3ccccc3)cc2NC(=O)CCl)cc1,/,14%,/,/,20µM*
COc1ccc(C(=O)/C=C/C(=O)N(Cc2ccccc2)C(C(=O)NC2CCCCC2)c2ccncc2)c(O)c1 (configuration not stated),-86*,6%,/,-2%,8%
SMILES,PNC inhibitor,IMPase Li inh,IMPase cell inh,HPGD block,ALDH1A1 inh
NC(=O)NNc1ncc(C(F)(F)F)cc1Cl,/,-11%,/,/,?
COc1cnn(-c2ccc(C)cc2)c(=O)c1SCc1ccccc1,-12,/,?,/,?
CCN(CC)S(=O)(=O)c1ccc(N2CCOCC2)c(NC(=O)c2ccc(C#N)cc2)c1,/,7%,/,/,20µM*
O=C(c1cccc(F)c1)N1CCC[C@@]2(CCN(c3ccccn3)C2)C1,/,8%,/,-10%,?
Cc1ccc(CC(=O)N2CCN(C(=O)c3ccco3)CC2)cc1,/,3%,/,/,?
CC(C)c1onc(C(=O)N2CCCCC2)c1[N+](=O)[O-],-2,1%,/,14µM*,?
COCn1ccnc1C(O)(c1ccc(OC)cc1)c1ccc(OC)cc1,-23,-4%,/,0%,9%
CCCN(CCC)c1cc(Cl)nc(N)n1,/,-5%,/,/,-2%
Cc1ccc(C(=O)CC2(O)C(=O)N(CCc3ccccc3)c3ccc(Cl)cc32)cc1 (configuration not stated),/,/,11,/,/
Cc1[nH][nH]c(=O)c1C(c1cc([N+](=O)[O-])ccc1O)c1c(C)[nH][nH]c1=O,-22,21%,6,-11%,-3%
CCOC(=O)c1ccc(NC(=O)CSc2nnnn2C2CCCCC2)cc1,-19,0%,-5,0%,11%
CCCCCCc1ccc(-c2ncc(N)cn2)cc1,?,11%[38.3 µM],6,?,?
Cc1ccc2nc(-c3ccc(Cl)cc3)cc(C(=O)OCC(=O)c3ccccc3)c2c1,/,/,-7,/,/
Cc1ccc(-c2noc(CCC(=O)NCc3ccco3)n2)cc1,22,18%[38.3 µM],-3,28µM*,?
CN(CC(=O)Nc1ccc(Cl)cc1)c1ccc(S(=O)(=O)N2CCCCC2)cc1[N+](=O)[O-],5,12%,14,-14%,11µM*
O=C(c1cc([N+](=O)[O-])ccc1N1CCCC1)N1CCCC1,/,3%,/,/,-1%
CCCCn1c(=O)n(CC(O)c2ccccc2)c(=O)c2c1ncn2C1CCCC1 (configuration not stated),10,25%[38.3 µM],-3,0%,10µM*
O=C(NCc1ccco1)c1ccc2c(=O)n(CC3CCCO3)c(=S)[nH]c2c1 (configuration not stated),-22,3%,-1,-13%,3.2µM*

# Screening results: PubChem BioAssay, National Center for Advancing Translational Sciences (NCATS)
